# Bioassay records from PubChem.
# JMJD2E inh: JMJD2E (human) inhibition. B2RXH2. JMJD2E catalytic domain, FDH-coupled NADH fluorescence (FDH is formaldehyde dehydrogenase). Potency, µM (highest dose often 57.1 µM), without a hit: at the top dose activity change, negative = inhibition, most hits filed as inhibitors. 230,000 tested, 1.6% active;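 note: potency is the fitted concentration of half-maximal effect; 0% = wells with enzyme and -100% = buffer wells without enzyme; nearly all actives have a fitted effect of over 50% in size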
# Target sequence (B2RXH2 1-337 limits assumed): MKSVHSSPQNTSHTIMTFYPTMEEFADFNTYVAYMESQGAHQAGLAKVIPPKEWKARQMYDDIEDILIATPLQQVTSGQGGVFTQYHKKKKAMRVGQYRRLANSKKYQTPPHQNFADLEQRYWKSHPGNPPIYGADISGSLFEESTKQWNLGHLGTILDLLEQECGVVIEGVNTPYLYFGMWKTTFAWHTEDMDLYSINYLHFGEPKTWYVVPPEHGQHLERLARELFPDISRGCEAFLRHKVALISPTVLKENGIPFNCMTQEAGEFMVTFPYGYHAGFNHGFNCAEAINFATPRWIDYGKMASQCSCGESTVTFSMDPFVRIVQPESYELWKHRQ
# PNC inhibitor: blocks assembly of the perinucleolar compartment; PC3M PTB-GFP, PNC prevalence imaging, 16 h; active compounds read low; activity change (PNC), negative = inhibition, % at 10 µM; 140,000 tested, 3.1% active; AID 2417;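 active = readout at or below -70, meaning at least 70% loss of cells showing the perinucleolar compartment, a nuclear body marking cancer cells; inconclusive = readout between -30 and a set limit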;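 note: plate controls were DMSO wells for no effect and camptothecin positive control wells for full effect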
#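 PC3M cells stably expressing PTB-GFP, 750–1000 cells/well, treated 16 h at 37 °C with compound (23 nl of library stock), in duplicate. After paraformaldehyde fixation and Hoechst stain, imaged at 20x; PNC prevalence scored by image analysis.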
# HPGD block: HPGD (human) dehydrogenase inhibition. 150,000 tested, 4.3% active. AID 894. purified HPGD, NADH fluorescence kinetic, PGE2 substrate. Potency, µM, without a hit: top-dose activity change, negative = inhibition, usual class: inhibitors. P15428; note: potency is the fitted concentration of half-maximal effect
# Target sequence (P15428 whole entry, looked up): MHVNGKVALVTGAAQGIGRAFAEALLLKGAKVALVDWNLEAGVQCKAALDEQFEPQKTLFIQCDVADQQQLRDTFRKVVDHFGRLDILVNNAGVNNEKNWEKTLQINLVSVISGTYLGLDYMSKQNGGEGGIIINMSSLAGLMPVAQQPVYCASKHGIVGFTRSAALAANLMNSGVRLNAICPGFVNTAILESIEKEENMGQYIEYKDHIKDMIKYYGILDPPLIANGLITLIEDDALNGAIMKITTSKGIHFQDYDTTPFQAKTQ
#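 20 nM HPGD preincubated 15 min at room temperature with compound in 50 mM Tris-HCl pH 8, 0.01% Tween 20. Started with 1 mM NAD+ and 30 uM prostaglandin E2; NADH fluorescence (360/450 nm) read 5 times over 30-s intervals, last minus first.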
# ALDH1A1 inh: inhibitors of human aldehyde dehydrogenase 1A1. AID 1030. P00352. 220,000 tested, 7.3% active. Potency, µM (series often up to 75.3 µM), without a hit: at the top dose activity, negative = inhibition, usual class: inhibitors. Purified ALDH1A1, NADH fluorescence, propionaldehyde substrate;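 note: potency is the fitted concentration of half-maximal effect; plate controls were no enzyme wells and a reference inhibitor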
# Numbers without * were called inactive; u = inconclusive; x = not tested or not shown; [ ] = another dose, or the depositor's remark. Sampled rows, rich in hits. Any-hit rate of the full collection: about 11%. Unless noted, calls come from the whole dose curve; as a rule, active = well fitted inhibition curve with a large enough effect (not every such curve was filed as active); inconclusive = small, poorly fitted or top-dose-only effect, or another doubt; inactive = no such curve, though single readings can be large or run the other way. Unless noted, % is set by controls: 0 for no effect and ±100 for the full control effect.
SMILES,JMJD2E inh,PNC inhibitor,HPGD block,ALDH1A1 inh
Cc1cc(N2CCN(C)CC2)nc2ccc(NC(=S)N3CCN(c4ccccn4)CC3)cc12,u,x,x,13µM*
O=C(Oc1ccc2ccccc2c1Cl)N1CCCCCC1,5%,37,u,4%
N#Cc1ccc(NC(=O)COC(=O)CNC(=O)C2CCCCC2)cc1,7%,-105*,-10%,0%
COC(=O)c1ccc(NC(=O)CSc2nnnn2C2CCCCC2)cc1,4%,210,-20%,-2%
O=C(CCCCCNC(=O)c1ccccc1)C[N+](=O)[O-],-3%,x,x,2.2µM*
O=C(Nc1ccccc1F)Nc1cc(S(=O)(=O)N2CCOCC2)ccc1N1CCCC1,-7%,x,x,u
COc1ccc(NC(=S)Nc2ccc(OC)cc2OC)c(OC)c1,-9%,14,25µM*,20µM*
Cn1ncc2c(N3CCN(c4ccc(Cl)c(Cl)c4)CC3)ncnc21,7%,x,x,7%
Cc1ccc(C2(c3ccc(C)cc3)CC2C(=O)Nc2ccc([N+](=O)[O-])cc2O)cc1 (centres undefined),-11%,-18,14µM*,-9%
C#Cc1ccc([C@@H]2C=C(C(=O)OCC=C)O[C@H](OCCCCO)C2)cc1,0%,x,x,16µM*
O=C(CC12CC3CC(CC(C3)C1)C2)NCc1ccncc1,-8%,-84*,-8%,-3%
COc1ccc(/C=C2\N=C(c3ccccc3)NNC2=O)cc1,0%,x,x,x
O=C(Nc1ccc(N2CCOCC2)c(Cl)c1)c1ccccc1Cl,15%,x,x,7%
Oc1cc(Cc2ccccc2)cnc1CN1CCCCC1,8%,43,25µM*,25µM*
CCCCN1C2=C(C(=O)CC(C)(C)C2)C(c2ccccc2)C2=C1c1ccccc1C2=O (centres undefined),u,29,-10%,u
O=C(Nc1ccccc1C(=O)N1CCOCC1)c1ccc(F)cc1,-1%,1,2%,11%
CC(C)OC(=O)[C@H]1O[C@H](CCCCOCc2ccccc2)[C@@H](C)[C@H]2O[C@H]21,12%,x,-5%,1%
Cc1cc(NC(=O)c2ccccc2)ncc1NC(=O)c1ccco1,-5%,20,u,11µM*
COc1ccccc1CNC(=O)C1CCC(CNc2c(N3CCC(C)CC3)c(=O)c2=O)CC1 (centres undefined),2%,x,x,x
CN(C)c1ncc2nc(-c3cn(C)c4ccccc34)c(=O)n(C[C@H]3CCCO3)c2n1,x,x,x,-3%
COc1ccc(CCN2C(=NC(C)=O)SC3CS(=O)(=O)CC32)cc1OC (centres undefined),-7%,x,x,x
O=C(Nc1cccnc1)c1ccc2c(c1)C(=O)N(CC1CCCO1)C2=O (centres undefined),1%,x,x,u
Cc1ccc(NC(=S)NCc2ccccc2)cc1[N+](=O)[O-],11%,7,13µM*,-13%
CCOC(=O)Cn1c2ccc(F)cc2c2nc(C)sc21,4%,x,x,u
N#C/C(=N\Nc1cc(Cl)cc(Cl)c1)c1nnc2n1CCCCC2,11%,u,25µM*,8.9µM*
SMILES,JMJD2E inh,PNC inhibitor,HPGD block,ALDH1A1 inh
O=C1c2ccccc2C(=O)c2c(O)ccc(O)c21,-15%,x,-9%,3%
COc1ccc(C(C)=O)cc1CSc1nncn1C,6%,x,x,-4%
COc1cc(/C=C2\N=C3CCCCCN3C2=O)ccc1O,-9%,u,-28%,u
COC(=O)c1cccc(-c2ccc(/C=N/N3C(=O)C4C5C=CC(C6CC56)C4C3=O)o2)c1 (centres undefined),u,x,x,14µM*
O=S(=O)(CCc1ccccc1)c1nnnn1-c1ccccc1,-7%,x,-2%,8%
O=C(c1ccncc1)N1CCN(C(=O)c2cccs2)CC1,-2%,-5,0%,10%
O=c1[nH]c2ccccc2c(O)c1-[n+]1ccccc1,-6%,x,x,x
O=C(c1ccccc1)c1cc(Cl)ccc1N1C(=O)C=CC1=O,5%,x,x,10µM*
Cc1ccc(NC(=O)COC(=O)C2CC2(Cl)Cl)cc1C (centres undefined),2%,x,x,20µM*
CC(C)c1ccc(C(=O)NC(=S)NCc2cccnc2)cc1,-4%,u,-13%,28µM*
Cc1cc2cc(CNC(=O)c3cc4ccccc4o3)ccc2n1C,u,-9,7.1µM*,u
COCCCNC(=O)Cn1cc(C(C)=O)c2ccccc21,5%,u,-3%,3%
O=C(CC1(c2ccc(Cl)cc2)C2CC3CC(C2)CC1C3)NCCO (centres undefined),1%,x,x,13µM*
C[C@@H](C(=O)O)c1ccc(C(=O)c2ccccc2)s1,-2%[25.5 µM],x,14µM*,-16%[20.9 µM]
Cc1nnc2n(c1=O)C(CS(=O)(=O)c1ccc3ccccc3c1)CS2 (centres undefined),-13%,x,x,u
COc1cc(C)c(CNc2cc(C)cc(C)c2)cc1C,6%,5,-28%,-6%
COC(=O)N1CCC2(CCCN(c3ccccn3)C2)CC1,x,x,u,-91%
COCCn1c(=O)c(-c2ccc(F)c(F)c2)nc2cncnc21,x,x,-27%,-8%
COc1ccc(/C=N/n2cc(-c3ccccc3)nc2N)cc1,-5%,u,-29%,u
CC(=O)c1c(C)cc(C)c(CSc2nc(C)cc(=O)[nH]2)c1C,4%,-112*,u,-15%
CCOc1cc(C2C3=C(CCCC3=O)N(C)C3=C2C(=O)CCC3)cc(Cl)c1O,u,-100*,-18%,-4%
C1=CC2c3ccccc3NC(c3ccncc3)C2C1 (centres undefined),u,3,22µM*,10µM*
N#CCCSc1ccccc1NC(=O)c1ccc(S(=O)(=O)N2CCCC2)cc1,-3%,u,11µM*,2.5µM*
CC(C)C1O/C(=N/C(=O)Nc2ccc(Cl)c(Cl)c2)NC1=O (centres undefined),5%,-16,20µM*,u
CN(C)C(CNS(=O)(=O)c1ccc(F)cc1)c1cccnc1 (centres undefined),-5%,-4,-5%,14%
COc1cc(OC)cc(C(=O)NC2CCN(Cc3nnnn3Cc3cccs3)CC2)c1,-7%,-23,0%,13µM*
Cc1cc(C(=O)NCCC2=CCCCC2)c(C)o1,-2%,-81*,u,11µM*
COCCn1c(SCC(=O)N2CCCCC2)nc2ccccc2c1=O,3%,20,-23%,10µM*
CC(C)(C)c1ccc(NC(=O)N2CCCN(c3ccc([N+](=O)[O-])cn3)CC2)cc1,-13%,x,x,16µM*
Cc1cccc(OCC(=O)Nc2ccc(N3CCCC3)cc2)c1C,-26%,24,0%,13µM*
